# Source: PubChem BioAssay
# Calls of active or inactive are those of the source. Unless noted, how the calls were made is not given here.
# Legend:
# [1] = resazurin metabolic signal in HepG2 cells – cell-based, resazurin fluorescence, 24 h, PK04 Diversity Set, profiling panel (AID 1172); conditions: HepG2 viability, higher = more signal
# [2] = budding yeast growth changes without added modifier – OD600, strain BY4716, 24 h, basal condition, primary screen (AID 1173); conditions: S. cerevisiae BY4716 growth, OD600, 24 h; higher = more signal, called active from +8 up or from −8 down
# [3] = viability profiling in MM1S myeloma cells – cell-based, resazurin fluorescence, basal, 24 h, PK04 Diversity Set, profiling panel (AID 1174); conditions: higher = more signal, called active from +8 up or from −8 down;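 further: MM1S multiple myeloma cell line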
# [4] = biological target: Dihydroorotate dehydrogenase (quinone), mitochondrial (Plasmodium falciparum (isolate 3D7)) (UniProt Q08210); assay: inhibition of P. falciparum DHODH – biochemical, C-terminal His tag, absorbance 600 nm, primary screen (AID 1175); conditions: PfDHODH enzyme, DCIP absorbance 600 nm; higher = more signal, called active from +8 up or from −8 down;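 further: recombinant parasite enzyme with a five histidine tag at its C terminus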
# [5] = inhibition of PAO1 biofilm formation – strain PAO1, LB-PBS medium, absorbance 600 nm, primary screen (AID 1176); conditions: P. aeruginosa PAO1 growth/biofilm, A600, 12 h; higher = more signal
# [6] = growth modulation of vineyard yeast isolate – strain RM11-1a, OD600, basal, 24 h, primary screen (AID 1177);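 further: cultures grown under basal conditions with no added stressor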; conditions: S. cerevisiae RM11-1a growth, OD600, 24 h; higher = more signal, called active from +8 up or from −8 down
# [7] = growth of efflux-deficient E. coli DRC39 – strain DRC39, OD650, 24 h, E. coli filamentation inducers, primary screen (AID 1178);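 further: growth measured as culture turbidity by optical density at 650 nm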; conditions: E. coli DRC39 acrAB, higher = more signal, called active from +8 up or from −8 down
# [8] = growth of efflux-deficient E. coli DRC39 – strain DRC39, OD650, 48 h, E. coli filamentation inducers, primary screen (AID 1179);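 further: screen aims at cell division blockers that make cells filament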; conditions: E. coli DRC39 delta-acrAB growth, higher = more signal, called active from +8 up or from −8 down
# [9] = viability profiling in RPMI8226 myeloma cells – cell-based, resazurin fluorescence, basal, 24 h, PK04 Diversity Set, profiling panel (AID 1180); conditions: higher = more signal;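 further: RPMI8826 multiple myeloma cell line at 5000 cells per well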
# [10] = biological target: E3 ubiquitin-protein ligase XIAP (Homo sapiens) (UniProt P98170); assay: small molecules binding XIAP protein – biophysical, small-molecule microarray, fluorescence 635 nm, primary screen (AID 1181); conditions: higher = more signal;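 further: score merges 667 nm emission and signal to noise over triplicate slides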
# [11] = tested on: XIP peptide (Xip251-270) binding; assay: XIP fragment 251-270 binding compounds – biochemical, small-molecule microarray, fluorescence 635/667 nm, 0.1 µg/mL protein, primary screen (AID 1182); conditions: fluorescent protein binding, 635 nm, higher = more signal, called active from +8 up or from −8 down
# XIP peptide (Xip251-270) = assay: compounds binding XIP fragment 251-270 – biochemical, small-molecule microarray, fluorescence 635/667 nm, 0.5 µg/mL protein, primary screen (AID 1183); conditions: fluorescence 635 nm, higher = more signal
# [12] = blood-stage malaria parasite viability loss – strain 3D7, DAPI fluorescence, 100 nL, primary screen (AID 1184);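 further: parasites grown inside human red blood cells in medium with human serum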; conditions: P. falciparum 3D7 growth, 3 d, higher = more signal
# [13] = biological target: Homeobox protein Hox-A13 (Mus musculus) (UniProt Q62424); assay: disruptors of Hoxa13 oligonucleotide interaction – biochemical, fluorescence polarization, labeled oligonucleotide, primary screen (AID 1185); conditions: Hoxa13:DNA binding, 15 min, higher = more signal, called active from +8 up or from −8 down
# [14] = blockers of DNA damage checkpoint Chk1 activation – imaging, HeLa, hydroxyurea, phospho-Chk1 antibody, percent positive cells, primary screen (AID 1186); conditions: hydroxyurea-induced phospho-Chk1 immunofluorescence imaging, higher = more signal
# [15] = blockers of DNA damage checkpoint Chk1 activation – imaging, HeLa, hydroxyurea, phospho-Chk1 nuclear intensity, primary screen (AID 1187); conditions: hydroxyurea-induced phospho-Chk1 immunofluorescence imaging, higher = more signal
# Sequence of Homeobox protein Hox-A13 (Mus musculus) (Q62424 whole entry, looked up): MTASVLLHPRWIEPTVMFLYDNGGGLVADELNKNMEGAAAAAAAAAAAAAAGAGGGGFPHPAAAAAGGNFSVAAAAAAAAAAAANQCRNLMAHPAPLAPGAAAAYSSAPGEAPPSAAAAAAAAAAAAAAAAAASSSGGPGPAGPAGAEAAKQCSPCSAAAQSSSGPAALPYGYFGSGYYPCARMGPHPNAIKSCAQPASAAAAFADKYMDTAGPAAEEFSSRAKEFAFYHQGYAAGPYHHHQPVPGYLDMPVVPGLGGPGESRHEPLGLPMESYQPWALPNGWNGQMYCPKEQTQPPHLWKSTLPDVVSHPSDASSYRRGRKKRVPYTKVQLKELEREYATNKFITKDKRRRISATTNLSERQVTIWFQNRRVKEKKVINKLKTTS
# Sequence of E3 ubiquitin-protein ligase XIAP (Homo sapiens) (P98170 whole entry, looked up, the tested form may be a part): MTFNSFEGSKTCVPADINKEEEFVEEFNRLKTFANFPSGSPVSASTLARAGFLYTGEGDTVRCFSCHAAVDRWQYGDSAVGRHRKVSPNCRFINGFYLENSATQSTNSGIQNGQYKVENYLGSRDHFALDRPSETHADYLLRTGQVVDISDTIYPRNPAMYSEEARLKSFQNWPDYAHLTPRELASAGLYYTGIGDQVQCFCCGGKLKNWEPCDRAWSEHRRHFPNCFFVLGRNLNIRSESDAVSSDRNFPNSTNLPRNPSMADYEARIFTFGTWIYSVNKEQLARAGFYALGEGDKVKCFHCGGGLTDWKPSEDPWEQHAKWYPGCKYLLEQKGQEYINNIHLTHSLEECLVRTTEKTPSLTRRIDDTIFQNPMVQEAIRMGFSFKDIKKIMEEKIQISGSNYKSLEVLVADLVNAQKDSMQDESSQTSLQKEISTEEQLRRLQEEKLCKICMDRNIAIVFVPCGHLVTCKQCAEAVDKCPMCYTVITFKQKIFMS
# Sequence of Dihydroorotate dehydrogenase (quinone), mitochondrial (Plasmodium falciparum (isolate 3D7)) (Q08210 whole entry, looked up): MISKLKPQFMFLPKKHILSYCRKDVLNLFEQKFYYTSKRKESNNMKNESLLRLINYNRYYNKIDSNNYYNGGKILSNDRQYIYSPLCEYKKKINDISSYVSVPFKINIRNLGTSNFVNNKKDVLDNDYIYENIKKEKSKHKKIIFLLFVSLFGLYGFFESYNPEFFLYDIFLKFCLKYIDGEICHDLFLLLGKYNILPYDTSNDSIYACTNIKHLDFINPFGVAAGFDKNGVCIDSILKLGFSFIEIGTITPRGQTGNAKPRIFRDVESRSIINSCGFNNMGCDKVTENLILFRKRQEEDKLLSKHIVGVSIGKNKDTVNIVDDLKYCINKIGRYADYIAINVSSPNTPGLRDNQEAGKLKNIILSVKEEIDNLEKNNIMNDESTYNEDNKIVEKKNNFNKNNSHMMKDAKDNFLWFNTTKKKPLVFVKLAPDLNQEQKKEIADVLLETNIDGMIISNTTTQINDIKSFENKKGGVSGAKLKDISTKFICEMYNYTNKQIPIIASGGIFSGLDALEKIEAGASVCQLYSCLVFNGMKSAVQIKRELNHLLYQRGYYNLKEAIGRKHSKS
SMILES,z-score [1],z-score [2],z-score [3],composite z-score [4],z-score [5],z-score [6],z-score [7],z-score [8],z-score [9],composite z-score [10],composite z-score [11],composite z-score (XIP peptide (Xip251-270)),z-score [12],z-score [13],z-score [14],z-score [15]
CCOC(=O)C1=CC[C@H]2C(=O)N(c3ccccc3)C(=O)[C@@H]12,0.119,0.206 (inactive),-0.811 (inactive),0.494 (inactive),-0.417 (inactive),-0.337 (inactive),-0.809 (inactive),-1.17 (inactive),-0.0357,0.154,0.571 (inactive),0.903,-0.55,-3.98 (inactive),0.152 (inactive),-0.177 (inactive)
Cc1ccc(/C=C/C=O)cc1,-0.466,-1.75 (inactive),-0.509 (inactive),-0.962 (inactive),-0.64 (inactive),0.213 (inactive),0.562 (inactive),0.386 (inactive),0.812,-0.214,0.551 (inactive),0.284,1.39,-1.15 (inactive),0.503 (inactive),0.713 (inactive)
O=C1C2C=CC(C(O)C=Cc3ccc([N+](=O)[O-])cc3)N(Nc3ccccc3F)C2C(=O)N1c1ccccc1 (centres undefined),-0.964,2.18 (inactive),-0.747 (inactive),1.06 (inactive),1.58 (inactive),1.6 (inactive),-0.388 (inactive),-0.138 (inactive),-0.381,0.0101,0.308 (inactive),0.774,-0.448,-4.79 (inactive),-0.668 (inactive),-1.16 (inactive)
C=CC1c2cc(O)c(OC)cc2CCN1Cc1cccc(OC(F)(F)F)c1 (centres undefined),0.125,-16.7 (active),-4.17 (inactive),-5.06 (inactive),0.0898 (inactive),-13.7 (active),1.2 (inactive),0.738 (inactive),-2.3,0.0304,1.81 (inactive),0.918,-1.8,-4.91 (inactive),0.08 (inactive),0.362 (inactive)
O[C@@H](Cc1ccccc1)[C@@H](/C=C/C1CC1)NCc1cccc(Cl)c1,-0.891,-9.37 (active),-1.22 (inactive),-0.316 (inactive),-0.344 (inactive),-1.15 (inactive),0.451 (inactive),-0.957 (inactive),-1.18,-0.175,-0.58 (inactive),-0.134,-1.44,0.306 (inactive),-0.303 (inactive),-0.682 (inactive)
CC(C)NC(=O)[C@@]1(Cc2ccccc2I)c2ccccc2C(=O)N(Cc2ccccc2Cl)[C@H]1c1ccc(CO)cc1,-0.344,-0.673 (inactive),0.179 (inactive),0.0754 (inactive),-0.103 (inactive),0.818 (inactive),0.107 (inactive),-0.706 (inactive),-0.0558,0.0049,0.705 (inactive),0.615,0.0173,-3.93 (inactive),-0.0537 (inactive),0.1 (inactive)
CCCCC(=C=CC[C@@H](O)c1ccc(CO)o1)CCO,1.15,-0.205 (inactive),-0.438 (inactive),-0.594 (inactive),0.838 (inactive),0.175 (inactive),1.54 (inactive),1.12 (inactive),1.22,0.128,0.54 (inactive),0.218,0.0728,-4.16 (inactive),-0.364 (inactive),-0.13 (inactive)
COc1cc(OC)c(C(O)C2C=CC3C(=O)NC(=O)C3N2Nc2ccccn2)cc1Br (centres undefined),-0.455,-0.991 (inactive),-0.597 (inactive),0.412 (inactive),1.19 (inactive),0.666 (inactive),-0.0857 (inactive),-0.512 (inactive),-0.195,-0.0525,0.654 (inactive),0.448,0.776,-1.28 (inactive),-0.143 (inactive),-0.266 (inactive)
COc1ccccc1CN1C(=O)c2ccccc2[C@@H](C(=O)NCc2ccccc2)[C@@H]1c1ccc(CO)cc1,-0.678,0.0688 (inactive),0.122 (inactive),0.942 (inactive),-0.0528 (inactive),-0.0226 (inactive),-0.236 (inactive),-0.36 (inactive),0.427,-0.193,0.737 (inactive),0.785,-1.45,-1.22 (inactive),-0.295 (inactive),-0.0433 (inactive)
